Compound activity: PubChem BioAssay, National Center for Advancing Translational Sciences (NCATS)
HEK293 tox: qHTS of GLP-1 Receptor Inverse Agonists: Cytotox Screen; HEK293 cAMP-luciferase reporter cells, luminescence, 24 h; Potency, µM (highest dose often 38.3 µM), for the others: at the highest dose activity change, negative = inhibition, hits mostly inhibitors; 410,000 tested, 0.13% active;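 also: loss of luciferase light is scored as toxicity; potency is read from the fitted curve at half-maximal effect; % is scaled to controls: 0 for no effect and ±100 for the full control effect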
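Seeding density was 200 cells/uL; after overnight-length (12 h) culture, 23 nL compounds went on for 24 h at 37 °C. Readout used a luciferase detection reagent, luminescence taken after 12 min at room temperature.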
p53 reactivation: qHTS assay for re-activators of p53 using a Luc reporter | H1299 p53-A138V BP100-luciferase reporter, luminescence, 24 h | Potency, µM (titrated, usually from 92.2 µM), for inactives: at the highest dose activity change, positive = activation, hits mostly activators | 320,000 tested, 0.063% active | AID 504706, 2011; also: potency is read from the fitted curve at half-maximal effect; % of control where 0% means no effect; nearly all actives have a fitted effect of over 45% in size
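H1299 (p53-null), stable ts p53-A138V + BP100-Luc; 1000 cells/well, Opti-MEM/10% FBS; cpd 4 pt, 1:5; 24 h, 37 deg C, 5% CO2; detection reagent 10 min RT; luminescence.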
LDHA block: qHTS assay for inhibitors of human lactate dehydrogenase; AID 1347041, 2019; L-lactate dehydrogenase A chain (Homo sapiens), P00338; purified LDHA, NADH/diaphorase-resazurin fluorescence; active compounds read low; 480,000 tested, 0.15% active; activity change, % (values are at about 110 or 230 µM); in the data active = activity change below about -30%; inconclusive = mostly about -25% to -30%;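 also: plate controls were DMSO wells for no effect and wells without enzyme for full effect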
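Human LDH5 (2 nM) was incubated with 0.06 mM NADH and 0.2 mM pyruvate for 5 min at room temperature in Tris pH 7.4. Remaining NADH was coupled through diaphorase/resazurin, and resorufin fluorescence was read at 0 and 20 min.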
GLP-1R inv ag: qHTS of GLP-1 Receptor Inverse Agonists (Inhibition Mode); Glucagon-like peptide 1 receptor (Homo sapiens), P43220; HEK293 GLP-1R CRE-luciferase, luminescence, 24 h; GLP-1R form is constitutively active; Potency, µM (doses to about 38.3 µM), without a hit: at the top dose activity change, negative = inhibition, actives largely listed as inhibitors; 410,000 tested, 1.6% active; also: potency is read from the fitted curve at half-maximal effect; % is scaled to controls: 0 for no effect and ±100 for the full control effect; nearly all actives have a fitted effect of over 55% in size
Target sequence (P43220 whole entry, looked up): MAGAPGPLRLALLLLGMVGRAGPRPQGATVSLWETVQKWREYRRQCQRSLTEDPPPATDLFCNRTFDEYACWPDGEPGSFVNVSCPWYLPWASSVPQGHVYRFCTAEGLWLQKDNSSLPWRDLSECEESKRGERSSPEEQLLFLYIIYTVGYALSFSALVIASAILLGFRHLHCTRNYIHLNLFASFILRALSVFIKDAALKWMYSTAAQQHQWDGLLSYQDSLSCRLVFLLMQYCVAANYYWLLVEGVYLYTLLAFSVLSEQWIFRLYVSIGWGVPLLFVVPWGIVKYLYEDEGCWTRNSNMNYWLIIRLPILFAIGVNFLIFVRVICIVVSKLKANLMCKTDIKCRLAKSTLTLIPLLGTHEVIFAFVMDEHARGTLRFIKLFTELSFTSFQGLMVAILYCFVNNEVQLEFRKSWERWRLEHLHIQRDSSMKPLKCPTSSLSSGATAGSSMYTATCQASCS
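Stable HEK293 clone (constitutively active GLP-1R + cAMP-response luciferase); 200 cells/uL plated, 12 h pre-culture, compound 24 hr, 37 deg C/5% CO2; detection reagent 12 min RT; luminescence.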
GLP-1R agonist: qHTS of GLP-1 Receptor Agonists | Glucagon-like peptide 1 receptor (Homo sapiens), P43220 | AID 624172, 2012 | 380,000 tested, 0.007% active | HEK293 GLP-1R CRE-luciferase, luminescence, 4-6 h; cells express a hypersensitive GLP-1R form | Potency, µM (highest dose often 45.6 µM), for the others: at the highest dose activation, hits mostly activators; also: potency is read from the fitted curve at half-maximal effect; % of control where 0% means no effect
ClpP mod: qHTS Assay for Activators of ClpP; AID 651965, 2013; purified B. subtilis ClpP, FRET peptide cleavage, 20 min; Potency, µM (doses to about 57.5 µM), for inactives: at the highest dose activity change, negative = active; 340,000 tested, 1.9% active; ATP-dependent Clp protease proteolytic subunit (Bacillus subtilis (strain 168)), P80244; active = well fitted falling curve with a large enough effect; inconclusive = small, poorly fitted or top-dose-only effect; inactive = no such curve, though single readings can be large or run the other way; also: potency is read from the fitted curve at half-maximal effect; the source files actives as falling curves though it sought activators and does not explain the sign; nearly all actives have a fitted effect of over 65% in size
Target sequence (P80244 whole entry, looked up): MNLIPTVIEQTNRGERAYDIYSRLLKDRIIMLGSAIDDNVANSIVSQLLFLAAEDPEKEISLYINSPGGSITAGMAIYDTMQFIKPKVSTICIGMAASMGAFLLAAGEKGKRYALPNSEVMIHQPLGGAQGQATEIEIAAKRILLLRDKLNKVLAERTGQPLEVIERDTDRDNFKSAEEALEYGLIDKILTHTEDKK
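Buffer: 100 mM Tris/HCl pH8, 100 mM KCl, 0.05% low protease BSA, 2.5% glycerol, 0.01% Tween-20. ClpP 10 microg/mL final; 20 min RT; delta FRET normalized to ADEP and DMSO controls.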
* = called active by the depositor; ? = inconclusive; . = not tested or not shown; ! = not active in a repeat; [ ] = dose if it differs, or a comment. Compounds with a hit are over-represented: about 2.9% of the library has one in this group of screens. Unless noted, calls follow the shape of the dose curve; as a rule, active = well fitted curve in the direction sought with a large enough effect; inconclusive = small, poorly fitted or top-dose-only effect, or another doubt; inactive = no such curve, though single readings can be large; an effect the other way counts as inactive or inconclusive.

SMILES | HEK293 tox | p53 reactivation | LDHA block | GLP-1R inv ag | GLP-1R agonist | ClpP mod
COc1ccc(NC(=O)C(C)n2nc(-c3ccc(C)cc3)c3c(c2=O)CCCC3)cc1 (centres undefined) | . | . | -14 | . | . | .
COc1ccc(CN(C(=O)CSc2nnc(-c3ccccc3C)o2)c2ccc(F)cc2)cc1 | 11% | -24% | -6 | ? | 2% | -4%
CC(C)(C)c1cc(C(F)(F)F)c(C#N)c(=O)[nH]1 | -1% | 5% | -4 | 1% | -7% | ?
O=C(NCc1ccccc1)c1ccc(-c2ccc(F)cc2)o1 | 0% | 8% | 0 | 3% | 25% | 28µM*
N#CC1=C(N)N(c2ccccc2)C(c2ccccc2)C1(C#N)C#N (centres undefined) | 4% | -3% | 0 | -44% | 12% | 10µM*
CCn1c(=O)c(C(=O)NCCN2CCCCC2)c(O)c2ccccc21 | ? | -20% | 13 | 2.8µM* | 3% | ?
COc1ccc(CCNC(=O)COC(=O)CCC(=O)c2ccc(F)cc2)cc1OC | 0% | 4% | 3 | 18% | 14% | 32µM*
C#CCN(C)CC/C=C1\c2ccccc2CSc2ccccc21 | -3% | -7% | -1 | 4.5µM* | 2% | -1%
O=C(c1ccc(Cl)cc1)C1CCCN(Cc2cccn2-c2cccnc2)C1 (centres undefined) | -4%[7.66 µM] | 4% | -8 | -17%[7.66 µM] | 7% | .
O=C(CC1N=C2c3ccccc3N=C(SCc3cccc(F)c3)N2C1=O)NC1CCCCC1 (centres undefined) | 1% | . | 3 | ? | . | 0%
Cc1cc(N2CCCC2)nc(SCC(=O)c2ccccc2)n1 | 5% | 18% | -11 | 25% | 0% | -4%
Cc1ccccc1CN1CCN(S(=O)(=O)c2ccc(Cl)s2)CC1 | -10% | 14% | -1 | 10µM* | 1% | -1%
CC1(C(=O)NS(=O)(=O)c2ccc(Cl)cc2)CCN1C(=O)Cc1cccc2ccccc12 (centres undefined) | 3% | . | -5 | ? | -6% | 2%
Cc1ccsc1-c1nc(-c2ccccc2)c(-c2ccccc2)[nH]1 | -4% | 4% | -7 | 0% | 3% | 28µM*
Cc1ccc(Nc2ccc(C(=O)N3CCCC3)cn2)c(C)c1 | -29% | 4% | -11 | 48% | -3% | -2%
CC(C)(C)c1nnc(NC(=O)c2ccc3c(c2)OCO3)s1 | 1% | ? | -7 | 16% | 7% | 0%
CCOC(=O)c1sc(NC(=S)NC(=O)c2ccccc2)c(C(=O)OCC)c1C | -5% | 0% | -3 | 5% | -8% | 1%
COc1ccc(-c2[nH]ncc2/C=C(/C#N)C(=O)NC2CCCCC2)cc1 | -25% | -3% | 1 | ? | 9% | -2%
CCOC(=O)C1(CC2CCCCO2)CCN(Cc2nccn2-c2cccc(C)c2)CC1 (centres undefined) | -29% | -6% | -1 | 10µM* | 17% | -1%
Cc1ccc(Oc2c(C(N)=O)cc([N+](=O)[O-])cc2[N+](=O)[O-])cc1 | ? | -30% | 6 | 11µM* | -35% | -2%
Cc1ccc(-c2cc(C(=O)NCCc3ccccc3)c3ccccc3n2)cc1 | . | . | 3 | . | . | .
COc1cccc2sc(Nc3nc4ccc(NC(C)=O)cc4s3)nc12 | -22% | ? | -2 | -6% | 9% | 1.1µM*
C=CCC[C@H](Cc1ccc(F)cc1)C(=O)OC[C@H](Cc1c[nH]c2ccccc12)NC(=O)[C@@H](CC=C)CC(=O)N(CCO)Cc1ccccc1 | 18% | 3% | 3 | ? | -6% | -3%
O=C(OCC(=O)C12CC3CC(CC(C3)C1)C2)c1ccc(O)cc1 | ? | 18% | -9 | ? | 8% | -4%
C=CCc1cc(Cl)ccc1OCCOCCNC(C)CC (centres undefined) | 8%[7.66 µM] | 1% | -19 | -14%[7.66 µM] | -4% | -1%
SMILES | HEK293 tox | p53 reactivation | LDHA block | GLP-1R inv ag | GLP-1R agonist | ClpP mod
COc1ccc(N=C2C(=Nc3ccc(OC)cc3)N(c3ccc(OC)cc3)C(=S)N2C(=O)c2ccc(OC)cc2)cc1 | -29% | ? | -4 | 3% | 4% | -2%
Cc1ccc(C)c(-c2[nH]ncc2CN2CCCC(CO)(Cc3ccccc3C)C2)c1 (centres undefined) | ? | 1% | -4 | 10µM* | 8% | .
COc1cc(NC(=O)C(C)n2nc(-c3ccccc3)c3c(c2=O)CCCC3)cc(OC)c1 (centres undefined) | . | . | -32* | . | . | .
COc1ccc(Br)cc1CN1CCN(Cc2c[nH]c3ccccc23)CC1 | ? | 1% | -17 | ? | 2% | 0%
COc1ccccc1NC(=O)c1ccc2c(c1)C(=O)N(Cc1ccco1)C2=O | -2% | -2% | 1 | 7% | -1% | 1%
CCOC(=O)C1=C(COC(=O)Cc2ccc(Cl)cc2)NC(=O)NC1C (centres undefined) | -2% | -5% | -5 | 16% | 22% | -1%
Cc1ccc2[nH]c3c(N4CCN(Cc5ccccc5)CC4)ncnc3c2c1 | ? | -11% | 2 | ? | -16% | ?
Cc1ccc(NS(=O)(=O)c2ccc(CCC(=O)NCCO)cc2)cc1 | 8% | 2% | -1 | -3% | 2% | -1%
Cc1ccc(NC(=O)N(C)c2ccccc2)cc1 | -9% | 6% | -7 | -1% | 3% | 1%
O=C(CCc1ccccc1)NC(=S)Nc1ccc(S(=O)(=O)N2CCOCC2)cc1 | 25% | 8% | -6 | ? | -3% | 10µM*
Fc1ccc(Nc2nc(SCc3cccc(Cl)c3)nc3ccccc23)cc1 | -14% | . | -5 | 11µM* | . | ?
CN(C)C(=O)c1cn(-c2ccccc2)nc1-c1cc2ccccc2o1 | -5% | -2% | 0 | ? | 21% | .
Cc1cc(C)c(CSc2ncc(-c3ccc([N+](=O)[O-])cc3)[nH]2)c(C)c1 | -13% | -9% | -2 | 8.9µM* | -36% | -7%
O=C(Nc1nc(-c2cccs2)cs1)c1ccc(S(=O)(=O)N2CCCCC2)cc1 | -12% | 9% | -6 | ? | -12% | ?
CCCCc1nc2sc3c(NCCO)ncnc3c2c2c1CCC2 | . | . | 1 | . | . | .
CN(C)C(CNC(=O)c1ccc(Cl)c(S(=O)(=O)N2CCCCCC2)c1)c1ccccc1 (centres undefined) | 0% | 3% | -2 | 7.9µM* | 9% | 0%
COc1ccc(CCNC(=O)Cn2c(=O)n(-c3cc(F)ccc3F)c(=O)c3sccc32)cc1OC | ? | -6% | -2 | 20% | 4% | 0%
